Measurements published in PubChem BioAssay (Tox21).
“And” between values parts separate entries of the source, which are not always exact repeats. Identical values can stand only once. Inconclusive results are not listed. The source made the active and inactive calls. Unless noted, calls come from the whole dose curve; as a rule, active = well fitted curve in the direction sought with a large enough effect in the repeat runs; inconclusive = weak or mixed curves; inactive = no such curve, though single readings can be large; an effect the other way counts as inactive or inconclusive.

How the values were obtained:
[1] = qHTS assay for small molecules that induce genotoxicity in human embryonic kidney cells expressing luciferase-tagged ATAD5 (AID 651632); note: nearly all actives have a fitted effect of over 15% in size
Summary of the method: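 DMSO vehicle served as the control. HEK293T reporter cells, 16 hr at 37C, then 30 min Amplite at room temperature; ATAD5 induction is measured as luciferase activity.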

[2] = qHTS assay for small molecule agonists of the p53 signaling pathway - cell viability (AID 651633; calls by dose curve;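 note: p53RE-bla HCT reporter cells with a stable beta-lactamase p53 reporter; series mostly up to about 83 µM; nearly all actives have a fitted effect of over 30% in size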)
Summary of the method: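 Viability counter-read: CellTiter-Glo luminescence (30 min, room temperature) in the same p53RE-bla plates. These plates had been exposed to compounds for 16 h at 37 C.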

[3] = qHTS assay for small molecules that induce genotoxicity in human embryonic kidney cells expressing luciferase-tagged ATAD5 - cell viability (AID 651634; calls by dose curve; note: nearly all actives have a fitted effect of over 25% in size)
Summary of the method: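 Here HEK293T cells with the ATAD5 luciferase reporter are incubated with test compounds for 15.5 hr, and cytotoxicity is then gauged by measuring protease activity in live cells using fluorescence.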

[4] = qHTS assay for small molecule disruptors of the mitochondrial membrane potential - cell viability (AID 720634; calls by dose curve;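 note: human HepG2 liver cancer cells; series mostly up to about 83 µM; nearly all actives have a fitted effect of over 20% in size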)
Summary of the method: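 Viability of HepG2 cells is scored from ATP content by luminescence; cells are exposed to compound for 1 hr at 37 C and 5% CO2, then dosed with m-MPI dye before the CellTiter-Glo reagent.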

[5] = qHTS assay to test for compound auto fluorescence at 590 nm (red) in HepG2 cells (AID 720674)
Summary of the method: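 We screened compounds on adherent HepG2 cells, incubating them for an hour at 37 C in 5% CO2 before reading emission at 590 nm under 540 nm excitation; values reflect equivalence to Rose Bengal sodium fluorescence.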

[6] = qHTS assay to test for compound auto fluorescence at 460 nm (blue) in HEK293 cells (AID 720678)
Summary of the method: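 After cell attachment (4-5 hr, 37C), compounds were pinned onto HEK293 monolayers in 10% dialyzed FBS medium. The blue channel (405/460 nm) was read following overnight culture. Equivalency was calculated against triamterene.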

[7] = qHTS assay to test for compound auto fluorescence at 590 nm (red) in HEK293 cells (AID 720679)
Summary of the method: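 Plates of HEK293 cells (10% dialyzed FBS) are treated with 23 nL compound or DMSO vehicle after a 4-5 hr attachment period, incubated overnight at 37C, and read for red fluorescence at 540/590nm.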

[8] = qHTS assay to test for compound auto fluorescence at 460 nm (blue) in HEK293 cell free culture (AID 720681)
Summary of the method: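 Blue fluorescence (Ex 405/Em 460 nm, triamterene-equivalent) was read immediately after pin transfer of compound or DMSO into medium (DMEM, 10% FBS) without cells.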

[9] = qHTS assay to test for compound auto fluorescence at 535 nm (green) in HEK293 cell free culture (AID 720682)
Summary of the method: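 Green-label autofluorescence (485 nm excitation, 535 nm emission) measured on compound added to cell-free culture medium (DMEM, 10% FBS). Output is expressed relative to fluorescein.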

[10] = qHTS assay to identify small molecule antagonists of the glucocorticoid receptor (GR) signaling pathway - cell viability counter screen (AID 720693); note: nearly all actives have a fitted effect of over 55% in size
[11] = qHTS assay to identify small molecule antagonists of the androgen receptor (AR) signaling pathway using the MDA cell line - cell viability counter screen (AID 743041; note: nearly all actives have a fitted effect of over 45% in size)
Summary of the method: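 Viability read by CellTiter-Fluor fluorescence in the same wells as the antagonist screen, added after 15.5 h of a 16 h, 37C exposure. Human breast carcinoma MDA-kb2 AR-luc cells, compounds co-dosed with agonist R1881.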

[12] = test system: thyroid hormone receptor (rat, GH3 cells); assay: qHTS assay to identify small molecule agonists of the thyroid receptor (TR) signaling pathway (AID 743066; calls by dose curve)
[13] = qHTS assay to identify small molecule antagonists of the estrogen receptor alpha (ER-alpha) signaling pathway - cell viability counter screen (AID 743074; calls by dose curve;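 note: HEK293 cells carrying ER-alpha-UAS-bla reporter stimulated with 17beta-estradiol; nearly all actives have a fitted effect of over 45% in size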)
[14] = qHTS assay to identify small molecule antagonists of the estrogen receptor alpha (ER-alpha) signaling pathway using the BG1 cell line - cell viability counter screen (AID 743081);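 note: compound given together with 17beta-estradiol as the ER stimulus; series mostly up to about 70 µM; nearly all actives have a fitted effect of over 45% in size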
Aromatase (Homo sapiens) = Aromatase (Homo sapiens) (UniProt P11511); assay: qHTS assay to identify aromatase inhibitors (AID 743083); note: series mostly up to about 70 µM; nearly all actives have a fitted effect of over 55% in size
[15] = qHTS assay to identify aromatase inhibitors - cell viability counter screen (AID 743084);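 note: cells stimulated with testosterone during compound exposure; nearly all actives have a fitted effect of over 55% in size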
[16] = qHTS assay to identify small molecule that activate the aryl hydrocarbon receptor (AhR) signaling pathway - cell viability counter screen (AID 743086);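 note: HepG2 liver cells carrying the AhR DRE luciferase reporter; series mostly up to about 70 µM; nearly all actives have a fitted effect of over 45% in size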
Summary of the method: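 Cytotoxicity counter screen: CellTiter-Fluor signal (30 min, 37 C) in 4000 HepG2 cells/well carrying the DRE-luciferase reporter, following 24 h compound exposure at 37 C.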

[17] = qHTS assay to identify small molecule phospholipidosis (PLD) inducers (AID 1259344; active = well fitted curve in the direction sought with a large enough effect; an effect the other way counts as inactive or inconclusive)
Summary of the method: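 Phospholipid accumulation was scored by imaging: fixed, Hoechst-counterstained HepG2 cells stained with LipidTOX Red after 24 h compound exposure at 37 C. Read-outs were pit count and pit intensity per well or per cell, with amiodarone and DMSO controls.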

[18] = target: Nuclear receptor subfamily 1 group I member 2 (Rattus norvegicus) (UniProt Q9R1A7); assay: Rat pregnane X receptor (rPXR) activation by small molecules, qHTS assay (AID 1346983); conditions: rPXR luciferase reporter cells, One-Glo luminescence, 24 h; max activation: active compounds read high; note: nearly all actives have a fitted effect of over 20% in size
Summary of the method: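 Luminescent readout (One-Glo luciferase, 30 min room temperature) followed 24 hr compound treatment at 37 C of rPXR cells plated 2,000 per well and preincubated 5hr; qHTS format with compounds delivered in DMSO.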

[19] = target: Nuclear receptor subfamily 1 group I member 2 (Homo sapiens) (UniProt O75469); assay: CYP3A4 induction through human pregnane X receptor (PXR) by small molecules, qHTS assay (AID 1346984); note: nearly all actives have a fitted effect of over 40% in size
Summary of the method: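 Cells (DPX-2; HepG2 with PXR element plus CYP3A4-promoter luciferase) settled 5hr, then were treated 24hr at 37C. A 3hr, 3uM-final Luciferin-IPA step preceded luminescence measurement with One-Glo.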
% is set by controls: 0 for no effect and ±100 for the full control effect.

Chain of Aromatase (Homo sapiens) (P11511 whole entry, looked up): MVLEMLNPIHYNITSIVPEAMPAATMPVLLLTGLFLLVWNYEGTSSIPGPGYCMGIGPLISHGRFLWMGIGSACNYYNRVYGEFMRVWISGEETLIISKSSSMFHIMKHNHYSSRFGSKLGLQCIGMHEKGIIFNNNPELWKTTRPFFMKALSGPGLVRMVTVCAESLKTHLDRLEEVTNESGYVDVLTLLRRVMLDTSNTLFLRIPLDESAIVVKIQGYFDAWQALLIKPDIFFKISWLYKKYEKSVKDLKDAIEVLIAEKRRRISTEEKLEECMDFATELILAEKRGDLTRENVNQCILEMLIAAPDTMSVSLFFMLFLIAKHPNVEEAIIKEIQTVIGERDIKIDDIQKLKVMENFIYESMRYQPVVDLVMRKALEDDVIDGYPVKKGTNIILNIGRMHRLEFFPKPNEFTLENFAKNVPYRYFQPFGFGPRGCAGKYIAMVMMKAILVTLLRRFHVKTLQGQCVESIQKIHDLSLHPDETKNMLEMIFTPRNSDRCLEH
Chain of Nuclear receptor subfamily 1 group I member 2 (Rattus norvegicus) (Q9R1A7 whole entry, looked up): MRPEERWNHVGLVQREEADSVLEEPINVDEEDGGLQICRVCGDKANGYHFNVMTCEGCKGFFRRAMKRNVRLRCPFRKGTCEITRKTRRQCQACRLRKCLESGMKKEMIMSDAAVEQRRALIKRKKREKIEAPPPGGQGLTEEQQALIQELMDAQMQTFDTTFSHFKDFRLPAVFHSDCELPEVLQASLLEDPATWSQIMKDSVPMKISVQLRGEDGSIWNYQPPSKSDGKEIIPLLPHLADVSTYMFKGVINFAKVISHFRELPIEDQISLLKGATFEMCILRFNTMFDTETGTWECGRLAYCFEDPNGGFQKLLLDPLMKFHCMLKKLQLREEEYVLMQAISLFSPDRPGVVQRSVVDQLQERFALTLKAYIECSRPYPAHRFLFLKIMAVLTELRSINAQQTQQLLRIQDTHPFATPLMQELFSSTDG

CNc1ccc(C(=O)CC(O)CCC(C)C2OC(=O)CC(O)CC(=O)CC(O)CC(O)CC(O)CC(O)CC3(O)CC(O)C(C(=O)OC)C(CC(O[C@@H]4O[C@H](C)[C@@H](O)[C@H](N)[C@@H]4O)/C=C/C=C/C=C/C=C/C=C/C=C/C=C/C2C)O3)cc1 (some centres undefined)
inactive: Potency [1] | Potency [2] | Potency [3] | Potency [4] | outcome [5] | Potency [6] | outcome [7] | Potency [8] | Potency [9] | Potency [10] | Potency [11] | Potency [12] | Potency [13] | Potency [14] | Potency (Aromatase (Homo sapiens)) | Potency [15] | Potency [16] | Potency [17] | max activation [18] -1.47% | Potency [19]

CCON=O
inactive: Potency [1] | Potency [2] | Potency [3] | Potency [4] | outcome [5] | Potency [6] | outcome [7] | Potency [8] | Potency [9] | Potency [10] | Potency [11] | Potency [12] | Potency [13] | Potency [14] | Potency (Aromatase (Homo sapiens)) | Potency [15] | Potency [16] | Potency [17] | max activation [18] -2.18% | Potency [19]

CC(=O)OC1CN2CCC1CC2 (centres undefined)
inactive: Potency [1] | Potency [2] | Potency [3] | Potency [4] | outcome [5] | Potency [6] | outcome [7] | Potency [8] | Potency [9] | Potency [10] | Potency [11] | Potency [12] | Potency [13] | Potency [14] | Potency (Aromatase (Homo sapiens)) | Potency [15] | Potency [16] | Potency [17] | max activation [18] -0.436% | Potency [19]

CCC(C)(S(=O)(=O)CC)S(=O)(=O)CC
inactive: Potency [1] | Potency [2] | Potency [3] | outcome [5] | Potency [6] | outcome [7] | Potency [8] | Potency [9] | Potency [10] | Potency [11] | Potency [12] | Potency [13] | Potency (Aromatase (Homo sapiens)) | Potency [15] | Potency [16] | Potency [17] | max activation [18] -2.56% | Potency [19]

C[N+]1(C)CCCCC1COC(=O)C(O)(c1ccccc1)c1ccccc1 (centres undefined)
inactive: Potency [1] | Potency [2] | Potency [3] | Potency [4] | outcome [5] | Potency [6] | outcome [7] | Potency [8] | Potency [9] | Potency [10] | Potency [11] | Potency [13] | Potency [14] | Potency (Aromatase (Homo sapiens)) | Potency [15] | Potency [16] | Potency [17] | max activation [18] 2.59% | Potency [19]

O=C(C[C@@H]1NCCC[C@H]1O)Cn1cnc2cc(Br)c(Cl)cc2c1=O
inactive: Potency [1] | Potency [2] | Potency [3] | Potency [4] | outcome [5] | Potency [6] | outcome [7] | Potency [8] | Potency [9] | Potency [10] | Potency [11] | Potency [12] | Potency [13] | Potency [14] | Potency (Aromatase (Homo sapiens)) | Potency [15] | Potency [16] | Potency [17] | max activation [18] 5.28% | Potency [19]

C[N+]1([O-])[C@@H]2CC(OC(=O)[C@H](CO)c3ccccc3)C[C@H]1[C@@H]1O[C@@H]12 (some centres undefined)
inactive: Potency [1] | Potency [2] | Potency [3] | Potency [4] | outcome [5] | Potency [6] | outcome [7] | Potency [8] | Potency [9] | Potency [10] | Potency [11] | Potency [12] | Potency [13] | Potency [14] | Potency (Aromatase (Homo sapiens)) | Potency [15] | Potency [16] | Potency [17] | max activation [18] 6.47% and -0.453% | Potency [19]

O[C@H]1[C@H]2[C@H](O)CCCN2C[C@H]1O
inactive: Potency [1] | Potency [2] | Potency [3] | Potency [4] | outcome [5] | Potency [6] | outcome [7] | Potency [8] | Potency [9] | Potency [10] | Potency [11] | Potency [12] | Potency [13] | Potency (Aromatase (Homo sapiens)) | Potency [15] | Potency [16] | Potency [17] | max activation [18] -2.82% | Potency [19]

O=C1CCO1
inactive: Potency [1] | Potency [2] | Potency [3] | Potency [4] | outcome [5] | Potency [6] | outcome [7] | Potency [8] | Potency [9] | Potency [10] | Potency [11] | Potency [12] | Potency [14] | Potency (Aromatase (Homo sapiens)) | Potency [15] | Potency [16] | Potency [17] | max activation [18] -0.633% | Potency [19]

NC1=NC(=O)N2CC12 (centres undefined)
inactive: Potency [1] | Potency [2] | Potency [3] | Potency [4] | outcome [5] | Potency [6] | outcome [7] | Potency [8] | Potency [9] | Potency [10] | Potency [11] | Potency [12] | Potency [13] | Potency [14] | Potency (Aromatase (Homo sapiens)) | Potency [15] | Potency [16] | Potency [17] | max activation [18] -1.23% | Potency [19]

CCCC(C)(COC(N)=O)COC(=O)NC1CC1 (centres undefined)
inactive: Potency [1] | Potency [2] | Potency [3] | Potency [4] | outcome [5] | Potency [6] | outcome [7] | Potency [8] | Potency [9] | Potency [10] | Potency [11] | Potency [12] | Potency [13] | Potency [14] | Potency (Aromatase (Homo sapiens)) | Potency [15] | Potency [16] | Potency [17] | max activation [18] -2.91% | Potency [19]

CC(C)C[C@H](CN)CC(=O)O
inactive: Potency [1] | Potency [2] | Potency [3] | Potency [4] | outcome [5] | Potency [6] | outcome [7] | Potency [8] | Potency [9] | Potency [10] | Potency [11] | Potency [13] | Potency [14] | Potency (Aromatase (Homo sapiens)) | Potency [15] | Potency [16] | Potency [17] | max activation [18] -2.72% | Potency [19]
